# Measured values: PMC7862700, “An all-to-all approach to the identification of sequence-specific readers for epigenetic DNA modifications on cytosine”
# Legend:
# Test in all cases: DAPPL (digital affinity profiling via proximity ligation, sequencing); 10 mM Tris-HCl pH 7.5, 50 mM NaCl, 1 mM DTT, 4% glycerol, room temperature, 30 min; GST-TFs on glutathione beads, 16-mer random dsDNA library, 0.1% formaldehyde crosslink after washing; high values mean tight binding
# FEV = target: T1, FEV (Homo sapiens, UniProt Q99581 1-238); details: protein: recombinant; tags: N-terminal GST; dsDNA, one strand shown
# T1 sequence: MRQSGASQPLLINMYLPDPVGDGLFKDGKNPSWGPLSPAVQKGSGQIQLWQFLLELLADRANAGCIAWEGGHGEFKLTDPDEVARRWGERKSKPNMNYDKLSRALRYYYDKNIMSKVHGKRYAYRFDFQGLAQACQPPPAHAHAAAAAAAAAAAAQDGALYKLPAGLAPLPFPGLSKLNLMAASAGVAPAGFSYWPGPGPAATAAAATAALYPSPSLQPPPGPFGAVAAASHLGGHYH
# Outline: (§1)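 Beads coated with glutathione captured GST-fused human transcription factors that had been expressed in yeast, and the factors were then given DNA barcodes and pooled with a tag-only sample. The pools were incubated with 200 nmole of a random double-stranded 16-mer DNA library in Tris/NaCl/DTT/glycerol buffer for 30 min at room temperature, washed, crosslinked with 0.1% formaldehyde and proximity-ligated with BsaI/T4 ligase at 37 °C for 1 h. PCR amplification and Illumina NextSeq500 sequencing came last. Binding signal is each hexamer's read frequency for a factor divided by its frequency for the tag-only sample.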
# ETV5 = ETV5 (Homo sapiens, UniProt P41161 1-510); details: protein: recombinant; tags: N-terminal GST; dsDNA, one strand shown
# Chain of ETV5 (P41161 whole entry): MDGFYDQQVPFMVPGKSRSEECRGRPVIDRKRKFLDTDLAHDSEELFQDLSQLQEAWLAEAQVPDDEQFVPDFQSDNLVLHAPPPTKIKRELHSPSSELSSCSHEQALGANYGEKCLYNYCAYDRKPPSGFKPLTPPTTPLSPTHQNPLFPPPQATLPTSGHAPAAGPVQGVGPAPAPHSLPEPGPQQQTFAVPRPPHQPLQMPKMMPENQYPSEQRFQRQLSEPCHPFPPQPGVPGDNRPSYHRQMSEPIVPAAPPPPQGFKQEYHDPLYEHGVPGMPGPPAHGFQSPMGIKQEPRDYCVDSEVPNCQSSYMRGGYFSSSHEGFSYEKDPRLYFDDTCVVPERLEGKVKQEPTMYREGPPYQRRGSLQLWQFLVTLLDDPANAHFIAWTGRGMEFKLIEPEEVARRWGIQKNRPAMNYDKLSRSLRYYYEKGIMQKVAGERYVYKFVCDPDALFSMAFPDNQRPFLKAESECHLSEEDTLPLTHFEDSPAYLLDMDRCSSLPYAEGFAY
# Outline: as §1
# HSF1 = HSF1 (Homo sapiens, UniProt Q00613 1-529); details: protein: recombinant; tags: N-terminal GST; chain copies: 3; dsDNA, one strand shown
# Chain of HSF1 (Q00613 whole entry): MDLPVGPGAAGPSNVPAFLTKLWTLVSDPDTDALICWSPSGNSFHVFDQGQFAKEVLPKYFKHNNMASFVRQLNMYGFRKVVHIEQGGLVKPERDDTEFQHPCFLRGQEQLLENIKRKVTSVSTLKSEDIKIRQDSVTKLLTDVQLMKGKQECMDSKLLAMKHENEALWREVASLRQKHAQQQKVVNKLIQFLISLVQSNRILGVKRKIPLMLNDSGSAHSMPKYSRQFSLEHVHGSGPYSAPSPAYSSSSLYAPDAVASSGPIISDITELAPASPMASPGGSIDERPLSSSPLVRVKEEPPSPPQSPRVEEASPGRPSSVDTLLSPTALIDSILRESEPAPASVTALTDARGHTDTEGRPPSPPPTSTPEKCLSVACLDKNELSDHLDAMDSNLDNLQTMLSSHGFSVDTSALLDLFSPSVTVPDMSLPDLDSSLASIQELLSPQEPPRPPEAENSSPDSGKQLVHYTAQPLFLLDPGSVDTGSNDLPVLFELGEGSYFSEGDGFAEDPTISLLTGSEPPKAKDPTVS
# Outline: as §1
# SPIC = target: T2, SPIC (Homo sapiens, UniProt Q8N5J4 1-248); details: protein: recombinant; tags: N-terminal GST; dsDNA, one strand shown
# T2 sequence: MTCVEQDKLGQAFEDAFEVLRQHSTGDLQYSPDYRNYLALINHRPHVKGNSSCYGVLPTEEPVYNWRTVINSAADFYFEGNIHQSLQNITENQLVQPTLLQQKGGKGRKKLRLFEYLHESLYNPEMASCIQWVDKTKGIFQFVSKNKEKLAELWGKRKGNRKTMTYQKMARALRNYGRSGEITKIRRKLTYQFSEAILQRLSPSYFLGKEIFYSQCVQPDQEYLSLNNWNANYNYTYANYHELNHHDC
# Outline: as §1
# ELF4 = ELF4 (Homo sapiens, UniProt Q99607 1-663); details: protein: recombinant; tags: N-terminal GST; dsDNA, one strand shown
# Chain of ELF4 (Q99607 whole entry): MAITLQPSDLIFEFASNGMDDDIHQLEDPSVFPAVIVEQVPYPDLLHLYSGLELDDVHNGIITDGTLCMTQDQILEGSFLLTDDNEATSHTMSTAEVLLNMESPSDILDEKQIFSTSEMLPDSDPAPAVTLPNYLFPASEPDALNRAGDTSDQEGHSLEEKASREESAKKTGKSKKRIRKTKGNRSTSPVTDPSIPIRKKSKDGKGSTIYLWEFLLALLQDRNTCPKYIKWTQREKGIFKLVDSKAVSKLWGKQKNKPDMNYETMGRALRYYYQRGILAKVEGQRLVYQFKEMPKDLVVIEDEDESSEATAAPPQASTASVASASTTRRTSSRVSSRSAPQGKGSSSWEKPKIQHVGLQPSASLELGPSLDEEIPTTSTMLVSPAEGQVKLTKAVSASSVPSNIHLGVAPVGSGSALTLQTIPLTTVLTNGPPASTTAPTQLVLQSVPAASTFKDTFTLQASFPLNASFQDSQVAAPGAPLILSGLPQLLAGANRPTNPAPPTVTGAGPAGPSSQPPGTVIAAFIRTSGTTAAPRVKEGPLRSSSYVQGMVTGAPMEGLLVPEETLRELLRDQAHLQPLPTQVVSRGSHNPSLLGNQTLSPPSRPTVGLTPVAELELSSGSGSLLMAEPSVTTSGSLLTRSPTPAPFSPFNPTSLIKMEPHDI
# Outline: as §1
# ELK4 = target: T3, ELK4 (Homo sapiens, UniProt P28324-2 1-405); details: protein: recombinant; tags: N-terminal GST; dsDNA, one strand shown
# T3 sequence: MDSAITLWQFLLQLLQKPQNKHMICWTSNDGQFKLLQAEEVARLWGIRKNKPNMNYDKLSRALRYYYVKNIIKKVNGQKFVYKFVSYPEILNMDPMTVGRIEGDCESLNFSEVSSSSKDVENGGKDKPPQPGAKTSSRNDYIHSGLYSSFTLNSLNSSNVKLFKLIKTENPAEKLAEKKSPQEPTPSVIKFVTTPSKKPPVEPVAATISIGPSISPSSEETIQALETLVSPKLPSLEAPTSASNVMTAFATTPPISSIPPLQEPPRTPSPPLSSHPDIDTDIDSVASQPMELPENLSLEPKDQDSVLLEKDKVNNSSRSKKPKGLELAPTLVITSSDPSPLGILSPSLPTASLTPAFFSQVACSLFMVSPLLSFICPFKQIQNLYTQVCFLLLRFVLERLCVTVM
# Outline: as §1
# ETV2 = target: T4, ETV2 (Homo sapiens, UniProt O00321 1-342); details: protein: recombinant; tags: N-terminal GST; dsDNA, one strand shown
# T4 sequence: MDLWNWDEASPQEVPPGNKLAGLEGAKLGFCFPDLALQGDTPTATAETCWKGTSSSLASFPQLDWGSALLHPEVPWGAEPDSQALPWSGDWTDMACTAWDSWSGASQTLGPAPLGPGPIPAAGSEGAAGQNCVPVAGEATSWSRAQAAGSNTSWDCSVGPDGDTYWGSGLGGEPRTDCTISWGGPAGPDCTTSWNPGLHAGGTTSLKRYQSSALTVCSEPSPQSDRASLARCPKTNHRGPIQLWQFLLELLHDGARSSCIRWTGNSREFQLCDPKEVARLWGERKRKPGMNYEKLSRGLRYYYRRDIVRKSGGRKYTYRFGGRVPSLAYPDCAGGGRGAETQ
# Outline: as §1
# ELF3 = target: T5, ELF3 (Homo sapiens, UniProt P78545 1-371); details: protein: recombinant; tags: N-terminal GST; dsDNA, one strand shown
# T5 sequence: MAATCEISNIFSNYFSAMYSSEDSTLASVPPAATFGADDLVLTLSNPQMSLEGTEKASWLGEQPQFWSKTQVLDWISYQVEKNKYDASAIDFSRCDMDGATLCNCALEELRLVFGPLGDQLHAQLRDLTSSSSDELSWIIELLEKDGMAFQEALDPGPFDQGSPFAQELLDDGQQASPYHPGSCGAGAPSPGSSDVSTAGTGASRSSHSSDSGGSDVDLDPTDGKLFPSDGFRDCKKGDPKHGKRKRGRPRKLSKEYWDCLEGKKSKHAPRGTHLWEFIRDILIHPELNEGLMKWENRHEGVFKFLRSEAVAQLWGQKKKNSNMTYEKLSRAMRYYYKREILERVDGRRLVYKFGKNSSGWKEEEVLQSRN
# Outline: as §1
# CRX = CRX (Homo sapiens, UniProt O43186 1-299); details: protein: recombinant; tags: N-terminal GST; dsDNA, one strand shown
# Chain of CRX (O43186 whole entry): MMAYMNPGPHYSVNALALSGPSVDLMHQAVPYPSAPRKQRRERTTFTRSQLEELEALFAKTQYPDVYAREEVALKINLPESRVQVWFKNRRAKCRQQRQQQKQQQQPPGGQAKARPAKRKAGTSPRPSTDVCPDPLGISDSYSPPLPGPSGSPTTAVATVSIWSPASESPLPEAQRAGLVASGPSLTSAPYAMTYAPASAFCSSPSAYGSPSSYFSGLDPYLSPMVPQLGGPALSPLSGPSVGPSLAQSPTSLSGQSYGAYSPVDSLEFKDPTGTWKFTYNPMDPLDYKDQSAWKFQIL
# Outline: as §1
# ETV1 = ETV1 (Homo sapiens, UniProt P50549 1-477); details: protein: recombinant; tags: N-terminal GST; dsDNA, one strand shown
# Chain of ETV1 (P50549 whole entry): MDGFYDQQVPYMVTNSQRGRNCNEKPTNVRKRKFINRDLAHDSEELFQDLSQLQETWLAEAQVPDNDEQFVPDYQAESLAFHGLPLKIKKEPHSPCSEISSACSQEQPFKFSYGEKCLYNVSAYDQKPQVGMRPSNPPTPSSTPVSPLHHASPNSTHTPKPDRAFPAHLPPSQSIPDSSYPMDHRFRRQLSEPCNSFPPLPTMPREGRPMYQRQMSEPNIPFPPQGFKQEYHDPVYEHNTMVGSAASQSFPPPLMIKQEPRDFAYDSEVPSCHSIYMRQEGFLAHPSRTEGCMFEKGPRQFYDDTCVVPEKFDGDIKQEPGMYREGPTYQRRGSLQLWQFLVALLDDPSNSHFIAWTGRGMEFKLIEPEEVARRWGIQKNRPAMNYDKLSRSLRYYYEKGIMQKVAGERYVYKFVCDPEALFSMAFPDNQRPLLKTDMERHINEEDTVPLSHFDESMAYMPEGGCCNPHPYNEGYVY
# Outline: as §1
# ERF = target: T6, ERF (Homo sapiens, UniProt P50548 1-548); details: protein: recombinant; tags: N-terminal GST; dsDNA, one strand shown
# T6 sequence: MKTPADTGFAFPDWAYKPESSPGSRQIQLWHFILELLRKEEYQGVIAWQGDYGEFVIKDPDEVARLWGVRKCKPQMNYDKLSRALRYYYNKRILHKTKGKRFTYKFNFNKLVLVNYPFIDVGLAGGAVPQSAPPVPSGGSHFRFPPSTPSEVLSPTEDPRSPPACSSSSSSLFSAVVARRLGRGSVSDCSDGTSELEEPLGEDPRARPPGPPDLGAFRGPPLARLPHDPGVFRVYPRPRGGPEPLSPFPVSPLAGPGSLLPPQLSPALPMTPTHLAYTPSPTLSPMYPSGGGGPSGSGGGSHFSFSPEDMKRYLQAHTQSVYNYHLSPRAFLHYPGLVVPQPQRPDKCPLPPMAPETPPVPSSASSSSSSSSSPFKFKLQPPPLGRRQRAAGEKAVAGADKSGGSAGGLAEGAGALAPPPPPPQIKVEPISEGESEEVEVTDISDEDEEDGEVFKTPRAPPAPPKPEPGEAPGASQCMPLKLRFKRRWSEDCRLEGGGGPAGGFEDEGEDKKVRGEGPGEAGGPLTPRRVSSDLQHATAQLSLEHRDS
# Outline: as §1
# ETV3L = target: T7, ETV3L (Homo sapiens, UniProt Q6ZN32 1-361); details: protein: recombinant; tags: N-terminal GST; dsDNA, one strand shown
# T7 sequence: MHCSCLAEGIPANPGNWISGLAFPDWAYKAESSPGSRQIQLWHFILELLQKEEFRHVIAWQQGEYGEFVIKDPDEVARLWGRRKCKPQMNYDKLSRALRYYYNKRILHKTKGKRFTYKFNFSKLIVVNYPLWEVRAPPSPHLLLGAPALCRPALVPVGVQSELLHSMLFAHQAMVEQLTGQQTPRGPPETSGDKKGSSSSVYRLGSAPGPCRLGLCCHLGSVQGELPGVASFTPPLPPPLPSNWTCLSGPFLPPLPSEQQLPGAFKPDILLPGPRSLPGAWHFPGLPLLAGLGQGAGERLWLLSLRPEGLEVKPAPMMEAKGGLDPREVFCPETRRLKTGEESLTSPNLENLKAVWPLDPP
# Outline: as §1
# ETS2 = target: T8, ETS2 (Homo sapiens, UniProt P15036 1-469); details: protein: recombinant; tags: N-terminal GST; dsDNA, one strand shown
# T8 sequence: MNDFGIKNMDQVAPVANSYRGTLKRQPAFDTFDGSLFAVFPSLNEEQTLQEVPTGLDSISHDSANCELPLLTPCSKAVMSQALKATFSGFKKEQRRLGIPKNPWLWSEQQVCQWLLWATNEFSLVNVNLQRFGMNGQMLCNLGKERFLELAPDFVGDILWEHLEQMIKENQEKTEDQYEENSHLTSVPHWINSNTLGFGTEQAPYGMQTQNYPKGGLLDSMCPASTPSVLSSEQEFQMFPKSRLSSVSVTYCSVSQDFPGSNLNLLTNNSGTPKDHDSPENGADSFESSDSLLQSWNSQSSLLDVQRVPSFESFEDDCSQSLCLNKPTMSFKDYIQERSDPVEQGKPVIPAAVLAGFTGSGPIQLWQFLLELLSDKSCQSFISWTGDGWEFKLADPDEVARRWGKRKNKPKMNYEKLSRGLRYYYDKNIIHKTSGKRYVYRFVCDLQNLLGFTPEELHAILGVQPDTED
# Outline: as §1
# SPDEF = target: T9, SPDEF (Homo sapiens, UniProt O95238 1-335); details: protein: recombinant; tags: N-terminal GST; dsDNA, one strand shown
# T9 sequence: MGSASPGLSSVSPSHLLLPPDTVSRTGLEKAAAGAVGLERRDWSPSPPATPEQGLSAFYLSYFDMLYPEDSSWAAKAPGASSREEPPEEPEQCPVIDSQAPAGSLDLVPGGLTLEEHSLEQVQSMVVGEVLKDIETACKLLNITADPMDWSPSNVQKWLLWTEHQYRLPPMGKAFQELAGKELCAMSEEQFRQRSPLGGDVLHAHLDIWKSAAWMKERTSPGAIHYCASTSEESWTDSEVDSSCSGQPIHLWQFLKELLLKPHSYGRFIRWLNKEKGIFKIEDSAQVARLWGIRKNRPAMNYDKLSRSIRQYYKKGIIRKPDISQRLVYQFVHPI
# Outline: as §1
# ETV7 = target: T10, ETV7 (Homo sapiens, UniProt Q9Y603 1-341); details: protein: recombinant; tags: N-terminal GST; dsDNA, one strand shown
# T10 sequence: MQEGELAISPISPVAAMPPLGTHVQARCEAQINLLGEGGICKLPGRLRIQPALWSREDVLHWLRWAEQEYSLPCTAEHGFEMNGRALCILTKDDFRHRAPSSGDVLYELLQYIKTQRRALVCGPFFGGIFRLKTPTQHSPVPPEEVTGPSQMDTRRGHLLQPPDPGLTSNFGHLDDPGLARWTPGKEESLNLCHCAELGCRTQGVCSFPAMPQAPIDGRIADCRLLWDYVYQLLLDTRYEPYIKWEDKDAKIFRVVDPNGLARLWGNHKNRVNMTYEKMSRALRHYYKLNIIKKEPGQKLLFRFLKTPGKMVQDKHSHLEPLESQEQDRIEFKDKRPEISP
# Outline: as §1
# ELF5 = target: T11, ELF5 (Homo sapiens, UniProt Q9UKW6-2 1-255); details: protein: recombinant; tags: N-terminal GST; dsDNA, one strand shown
# T11 sequence: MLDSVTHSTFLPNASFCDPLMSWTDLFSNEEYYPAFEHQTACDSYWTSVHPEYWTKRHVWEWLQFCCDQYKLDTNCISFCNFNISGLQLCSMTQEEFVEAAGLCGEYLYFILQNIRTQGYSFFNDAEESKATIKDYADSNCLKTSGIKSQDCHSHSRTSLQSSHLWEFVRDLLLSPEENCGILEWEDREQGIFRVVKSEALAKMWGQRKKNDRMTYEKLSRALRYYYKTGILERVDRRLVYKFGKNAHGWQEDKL
# Outline: as §1
# ETV3 = target: T12, ETV3 (Homo sapiens, UniProt P41162-2 1-143); details: protein: recombinant; tags: N-terminal GST; dsDNA, one strand shown
# T12 sequence: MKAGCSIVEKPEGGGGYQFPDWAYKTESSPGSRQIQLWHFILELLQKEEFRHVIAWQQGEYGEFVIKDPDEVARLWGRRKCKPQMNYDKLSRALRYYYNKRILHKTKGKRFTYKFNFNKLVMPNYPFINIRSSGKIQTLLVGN
# Outline: as §1
# ETV6 = ETV6 (Homo sapiens, UniProt P41212 1-452); details: protein: recombinant; tags: N-terminal GST; dsDNA, one strand shown
# Chain of ETV6 (P41212 whole entry): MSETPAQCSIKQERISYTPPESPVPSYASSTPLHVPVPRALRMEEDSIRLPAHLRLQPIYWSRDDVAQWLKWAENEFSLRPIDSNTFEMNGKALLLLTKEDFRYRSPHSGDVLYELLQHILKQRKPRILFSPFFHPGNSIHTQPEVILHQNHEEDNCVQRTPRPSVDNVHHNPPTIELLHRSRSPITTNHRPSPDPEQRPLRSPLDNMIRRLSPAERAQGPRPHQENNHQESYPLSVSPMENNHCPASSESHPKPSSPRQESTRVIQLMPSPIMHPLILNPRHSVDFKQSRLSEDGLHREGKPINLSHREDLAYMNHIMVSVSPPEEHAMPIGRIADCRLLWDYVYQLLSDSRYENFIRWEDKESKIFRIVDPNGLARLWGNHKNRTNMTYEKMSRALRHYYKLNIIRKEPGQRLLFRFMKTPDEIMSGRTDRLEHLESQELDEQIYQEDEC
# Outline: as §1
sequence,measurement,setting,value
TTTAAA,binding signal,FEV,"1.25 fold enrichment (6-mer frequency, TF over GST control)"
same,binding signal,ETV5,"1.21 fold enrichment (6-mer frequency, TF over GST control)"
same,binding signal,HSF1,"1.64 fold enrichment (6-mer frequency, TF over GST control)"
same,binding signal,SPIC,"1.02 fold enrichment (6-mer frequency, TF over GST control)"
same,binding signal,ELF4,"1.19 fold enrichment (6-mer frequency, TF over GST control)"
same,binding signal,ELK4,"1.37 fold enrichment (6-mer frequency, TF over GST control)"
same,binding signal,ETV2,"1.44 fold enrichment (6-mer frequency, TF over GST control)"
same,binding signal,ELF3,"1.28 fold enrichment (6-mer frequency, TF over GST control)"
same,binding signal,CRX,"2.15 fold enrichment (6-mer frequency, TF over GST control)"
same,binding signal,ETV1,"1.2 fold enrichment (6-mer frequency, TF over GST control)"
same,binding signal,ERF,"1.31 fold enrichment (6-mer frequency, TF over GST control)"
same,binding signal,ETV3L,"1.35 fold enrichment (6-mer frequency, TF over GST control)"
same,binding signal,ETS2,"1.26 fold enrichment (6-mer frequency, TF over GST control)"
same,binding signal,SPDEF,"1.16 fold enrichment (6-mer frequency, TF over GST control)"
same,binding signal,ETV7,"1.36 fold enrichment (6-mer frequency, TF over GST control)"
same,binding signal,ELF5,"1.19 fold enrichment (6-mer frequency, TF over GST control)"
same,binding signal,ETV3,"1.22 fold enrichment (6-mer frequency, TF over GST control)"
same,binding signal,ETV6,"1.27 fold enrichment (6-mer frequency, TF over GST control)"
